Experiment in all cases: NCI-60 one-dose screen, 48 h (100 = growth as untreated, 0 = no growth, -100 = all killed)
Common to all, as to conditions: 10 µM unless noted

Test [1] concerns NCI-H23 lung.
Test [2] relates to NCI-H226 lung.
Test [3] has as its system NCI-H322M lung.
Test [4] concerns NCI-H460 lung.
For test [5], the system named is HOP-92 NSCLC.
Test [6] deals with NCI-H522 lung.
For test [7], the system named is A549/ATCC NSCLC.
Test [8] concerns 786-0 renal.
The subject of test [9] is COLO 205 colon.
Test [10] concerns DU-145 prostate.
The test system of test [11] is K-562 leukemia.
Test [12] deals with MALME-3M melanoma.
Test [13] deals with MDA-MB-231 breast.
Test [14] relates to RXF 393 renal.
Test [15] relates to SF-268 CNS.
The test system of test [16] is SF-295 CNS.
The test system of test [17] is SF-539 CNS.
Test [18] has as its system UACC-257 melanoma.
The subject of test [19] is M14 melanoma.
In test [20] the test system is HOP-62 NSCLC.

The values below come from PubChem BioAssay (NCI).

Compounds without any hit were thinned out: in the full panel of roughly 83,000, 20% have a hit.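 Each cell line was grown in a 96-well plate and treated with one concentration of compound for 48 hours. Values below 10 were considered active.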 A number with no mark means an inactive call. Activity calls are given as the source filed them.

`O=C(N=Nc1c(O)[nH]c2ccc(Cl)cc12)c1ccc2nc(-c3ccc(Cl)cc3)[nH]c2c1`: the growth in [1] was -71.5% (active); in test [2], 51.1%; in test [3], 31.4%; in test [4], 11.8%; in test [5], -0.983% (active); in test [6], -26.9% (active). Also, the growth was 41.5% in test [7]; -72.6% (active) in test [8]; -17.6% (active) in test [9]; 5.09% (active) in test [10]; 8.93% (active) in test [11]; -1.72% (active) in test [12]. The growth in test [13] is -79.9% (active); in test [14], -27.7% (active); in [15], 0.662% (active); in test [16] it was -12.5% (active); in test [17] it was -93.6% (active); in test [18], 57.8%. Moreover, the growth in test [19] is -6.49% (active).

Consider `O=C(c1ccc(Cl)cc1)C1[C@H](c2ccccc2Cl)[C@@H](c2ccccc2)NC12C(=O)Nc1ccccc12` (stereo partly specified), for which the growth was -50.2% (active) in test [1]; -67.5% (active) in test [2]; 12.5% in [3]; -57.2% (active) in test [4]; -48% (active) in test [5]; -30.9% (active) in test [6]. Further, the growth in [7] was 3.68% (active); in test [8], -58.4% (active); in test [9] it was -87.8% (active); in [10], -12.8% (active); in [11] it was -36.6% (active); in [12] it was -34.8% (active). Besides, the growth in test [13] is -64.8% (active); in test [14] it was -80.8% (active); in test [15] it was 2.93% (active); in [16] it was -72.3% (active); in test [17] it was -89.7% (active); in test [18], 1.79% (active). Further, the growth in test [19] is -75.7% (active).

With `COc1ccc2[nH]c(O)c(N=NC(=O)c3ccc4nc(-c5ccc(Cl)cc5)[nH]c4c3)c2c1`, the growth in [1] is 65.6%; in [2], 77.5%; in test [3] it was 85.9%; in test [4], 101%; in [5] it was 73.3%; in test [6] it was 35.3%. In addition, the growth was 113% in [7]; 90.6% in test [8]; 18% in test [9]; 65.6% in test [10]; 41.8% in test [11]; 33.4% in test [12]. Besides, the growth is 23.9% in test [13]; 43.4% in test [14]; 27.3% in test [15]; 103% in test [16]; 67.6% in [17]; 100% in test [18]. The growth in test [19] was 59.4%.

In the case of `Cc1ccc2c(c1)nc(-c1ccccc1)n2CC(=O)N=Nc1c(O)[nH]c2ccc(Cl)cc12`, the growth in test [1] was -66% (active); in test [2] it was -53.5% (active); in test [3] it was -53.8% (active); in test [4], -68.9% (active); in test [5] it was -74.2% (active); in [6], -75% (active). Further, the growth in test [7] was -18.7% (active); in [8], -92% (active); in [9], -87.6% (active); in test [10], -38% (active); in [11], -3.37% (active); in test [12], -28.6% (active). Further, the growth in [13] was -80.5% (active); in test [14], -88.4% (active); in [15], 2.28% (active); in test [16] it was -62.4% (active); in [17], -90.3% (active); in test [18], -28.2% (active). Also, the growth in test [19] was -28.4% (active).

For `O=CNc1ccc(-n2cnc3cc(-c4ccc(O)cc4)ccc32)cc1`, the growth in test [1] is 86.5%; in test [2], 83.5%; in test [3] it was 91.1%; in [4], 87.4%; in test [5] it was 96.5%; in test [6], 82.1%. For the same compound, the growth is 86.9% in [7]; 101% in test [8]; 136% in test [9]; 86.7% in [10]; 64.7% in test [11]; 65.9% in test [12]. For the same compound, the growth is 108% in test [13]; 86.5% in test [14]; 84.6% in test [15]; 103% in test [16]; 60.5% in [17]; 98.8% in [18]. The growth in test [19] is 91.5%.

Take `Cn1cc(-c2cc(N)n3nc(-c4c[nH]c5ccc(Cl)cc45)cc3n2)c2cccnc21`: the growth in test [1] is -75.7% (active); in test [2], -58.4% (active); in [3] it was -83.6% (active); in test [4], -47% (active); in test [5], -70.5% (active); in test [6], -82.1% (active). The growth in test [7] is -77.2% (active); in test [8] it was -92.5% (active); in [9], -83.1% (active); in test [10], -87.6% (active); in [11], -24.9% (active); in test [12] it was -92.3% (active). Besides, the growth in test [13] was -82.3% (active); in test [14], -73.4% (active); in test [15], -47.4% (active); in test [16], -92.6% (active); in [17], -95.6% (active); in [18] it was -85.5% (active). Moreover, the growth in test [19] is -90.5% (active).

For the compound `Cc1ccc(C(=O)Nc2cccc(C(=O)NC(=S)Nc3ccc(S(N)(=O)=O)cc3)c2)cc1`, the growth in test [1] was 76.9%; in test [3], 87.3%; in test [20], 74.9%; in test [4], 77.8%; in test [5], 67.5%; in test [6], 48.6%. Further, the growth was 74.7% in [7]; 81.7% in test [8]; 98.4% in test [9]; 77.3% in test [10]; 71.2% in [11]; 59.8% in test [12]. Moreover, the growth is 81.3% in test [13]; 46.4% in [14]; 61.4% in test [15]; 60.3% in test [16]; 76.4% in test [17]; 79.1% in test [18]. The growth in test [19] was 83.7%.

For `COc1ccc2c(c1)C(Sc1ccc(F)cc1)c1c(nc(N)c(C#N)c1N)O2` (stereo unspecified), the growth in test [1] is 90.7%; in test [2] it was 90.9%; in test [3], 94.4%; in [4], 95.7%; in test [5], 116%; in [7], 96.2%. For the same compound, the growth in test [8] was 80.7%; in test [9], 104%; in test [10], 99.5%; in [11] it was 63.5%; in test [12] it was 88.3%; in test [13] it was 80.1%. Further, the growth was 69.2% in test [14]; 85% in test [15]; 92.8% in test [16]; 90.5% in test [17]; 104% in test [18]; 84.9% in [19].
